Assay outcomes from PubChem.
IL2 activator – activators of IL-2; IL-2 activation reporter assay, cell-based qHTS; stimulated with anti-CD3/CD4/CD28 beads; in transgenic mouse T cells; activation, % (series mostly up to about 46 µM); actives 0.065% (n = 360,000); in the data active = activation above about 50%; inconclusive = mostly about 30% to 49%; also: 0% is about no effect
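Readout is EGFP and DsRed signal by fluorescent plate cytometry after 18 h at 37 degrees C. Transgenic mouse T cells (750/well) received compound for 60 min before bead stimulation (anti-CD3, anti-CD4, anti-CD28); memory T cells served as non-tolerant control.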
Nrf2 ARE act – activates Nrf2 signaling; AREc32 ARE-luciferase reporter (MCF7-derived line), luminescence, 24 h; actives 0.31% (n = 410,000); Potency, µM (highest dose often 46.1 µM), for inactives: at the highest dose activation, actives largely listed as activators; also: potency is read from the fitted curve at half-maximal effect; % of control where 0% means no effect; nearly all actives have a fitted effect of over 65% in size
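ARE-driven firefly luciferase activity in AREc32 cells measured after a 24 hr compound exposure at 37 deg C, using Steady-Glo reagent and a 30 min room-temperature hold.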
BRCA1 expr act – activators of BRCA1 expression; MCF7-BRCA1-FFLuc reporter, luminescence, 48 h; response scale: scaled: vehicle 0%, 10 µM genistein 100%; Potency, µM (series often up to 46.1 µM), for the others: top-dose activation, hits mostly activators; actives 1.1% (n = 380,000); AID 624202; also: potency is read from the fitted curve at half-maximal effect; nearly all actives have a fitted effect of over 80% in size
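MCF7 cells carrying a BRCA1-firefly luciferase reporter (2000 cells/well, phenol-red free MEM) were attached for 2 h at 37 °C, then given compounds for 48 h. Luminescence was read 15 min after luciferase reagent; activity normalized to genistein (10 microM) and DMSO.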
ELG1 DNA repair – ELG1-dependent DNA repair inhibition | HEK293T ELG1-luciferase reporter, luminescence, 16 h; DNA damage induced by 5-fluorouridine | Potency, µM (doses to about 46.1 µM), for the others: top-dose activity change, negative = inhibition, hits mostly inhibitors | actives 2.3% (n = 330,000) | AID 504467; also: potency is read from the fitted curve at half-maximal effect; % is scaled to controls: 0 for no effect and ±100 for the full control effect; nearly all actives have a fitted effect of over 55% in size
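DMSO vehicle served as the neutral condition. Each well held 2,000 cells given 5-fluorouridine plus compound; after 16 hr at 37 °C/5% CO2, ONE-Glo was added and luciferase measured 30 min later.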
The depositor's hits bear a star; [ ] = dose if it differs, or a comment. A selection: hits, their analogues and other compounds. The true share with any hit is near 3.1%. Unless noted, calls follow the shape of the dose curve; as a rule, active = well fitted curve in the direction sought with a large enough effect; inconclusive = small, poorly fitted or top-dose-only effect, or another doubt; inactive = no such curve, though single readings can be large; an effect the other way counts as inactive or inconclusive.

Results for Cc1sc(NC(=O)CN(C(=O)c2ccccc2F)C2CCCC2)c(C(N)=O)c1C ?
IL2 activator: -2.0; Nrf2 ARE act: -0.5%; BRCA1 expr act: -4.9%; ELG1 DNA repair: 16.4µM*

How did CC(=O)c1ccc(NC(=O)c2cccc(NC(=O)N3CCSc4ncccc43)c2)cc1 do in these assays?
Nrf2 ARE act: -1.2%

Results for CCc1ccccc1NC(=O)Nc1c[nH]c(=O)[nH]c1=O ?
Nrf2 ARE act: -0.7%

Results for CNc1ccccc1C(C)(C)c1cc(-c2ccc(F)cc2)no1 ?
IL2 activator: 0.0; Nrf2 ARE act: -0.7%[9.22 µM]; BRCA1 expr act: -37.8%; ELG1 DNA repair: inconclusive

What do the screens show for `COc1ccc(-c2csc(N3CCN(c4cc(C)nc5ccccc45)CC3)n2)cc1OC`?
IL2 activator: 0.8; Nrf2 ARE act: -1.5%; BRCA1 expr act: -90.8%; ELG1 DNA repair: 8.2µM*

What do the screens show for `CCN(CC(=O)Nc1sc2c(c1C#N)CCC(C)C2)Cc1nc2ccccc2c(=O)[nH]1` (stereo unspecified)?
IL2 activator: -0.6; Nrf2 ARE act: 2.8%; BRCA1 expr act: -46.9%; ELG1 DNA repair: 13µM*

How did Cc1ccc(NC(=O)N2CCN(c3nnc(C)c4c(C)n(-c5ccc(Cl)cc5)nc34)CC2)c(C)c1 do in these assays?
Nrf2 ARE act: 0.4%

What do the screens show for `O=c1oc2ccccc2nc1/C=C(O)/C=C\c1ccccc1`?
IL2 activator: -2.6; Nrf2 ARE act: 15.8µM*; BRCA1 expr act: -10.7%; ELG1 DNA repair: 32.7%

How did CCn1cc2nc(SCc3ccccc3F)n(Cc3ccc(C)cc3)c(=O)c2n1 do in these assays?
Nrf2 ARE act: 4.3%; BRCA1 expr act: -19.5%

What do the screens show for `CCc1ccccc1NC(=O)Cn1nc(CC)n2c(cc3sccc32)c1=O`?
Nrf2 ARE act: 0.6%

What do the screens show for `COc1cc(C(=O)Nc2sc3c(c2C(=O)NCc2ccco2)CCCC3)cc(OC)c1OC`?
IL2 activator: -0.9; Nrf2 ARE act: -1.0%; BRCA1 expr act: -25.1%; ELG1 DNA repair: inconclusive

Results for CC(C)CC1C(=O)N(Cc2cn(Cc3ccco3)nn2)CCS(=O)(=O)N1Cc1ccc(-c2ccccc2)cc1 (stereo unspecified) ?
IL2 activator: -3.5; Nrf2 ARE act: -3.0%; BRCA1 expr act: -65.5%

How did O=C(NCCc1ccc(Cl)cc1)Nc1ccc(Cl)cc1 do in these assays?
IL2 activator: 1.8; Nrf2 ARE act: -1.0%; BRCA1 expr act: 47.1%; ELG1 DNA repair: inconclusive

How did CCOC(=O)Nc1ccc2c(COC(=O)C(NS(=O)(=O)c3ccc(Cl)cc3)C(C)O)cc(=O)oc2c1 (stereo unspecified) do in these assays?
IL2 activator: 0.2; Nrf2 ARE act: 1.9%; BRCA1 expr act: 1.9%; ELG1 DNA repair: 20.6µM*

Results for CCOC(=O)c1c(CN2CCOCC2)n(-c2ccccc2)c2cc(Br)c(O)cc12 ?
IL2 activator: 2.1; Nrf2 ARE act: -0.2%; BRCA1 expr act: 2.8%[1.84 µM]; ELG1 DNA repair: 23.1µM*

Results for CC(=O)Nc1ccc(NC(=O)CSc2cn(CC(=O)N(C(C)C)C(C)C)c3ccccc23)cc1 ?
Nrf2 ARE act: 3.3%

What do the screens show for `CSc1ccccc1OCc1cc(C(=O)N[C@H]2CCCCNC2=O)no1`?
IL2 activator: -2.8; Nrf2 ARE act: 0.7%; BRCA1 expr act: 11.2µM*; ELG1 DNA repair: inconclusive

Results for O=C(NCC1CCCO1)c1cnn2c(C(F)F)cc(C3CC3)nc12 (stereo unspecified) ?
IL2 activator: -2.2; Nrf2 ARE act: 1.8%; BRCA1 expr act: -45.8%; ELG1 DNA repair: 6.5%

How did CC1(C)CC(=O)C=C(c2ccc(-c3ccccc3)cc2)C1 do in these assays?
IL2 activator: 0.0; Nrf2 ARE act: 4.2%; BRCA1 expr act: 10µM*; ELG1 DNA repair: inconclusive

What do the screens show for `COc1ccccc1-c1cc(C(=O)N/N=C/c2sccc2C)c2ccccc2n1`?
IL2 activator: 0.5; Nrf2 ARE act: 0.1%; BRCA1 expr act: -32.2%; ELG1 DNA repair: 11.6µM*

What do the screens show for `CCOC(=O)c1ccc2c(c1)N(Cc1cccc([N+](=O)[O-])c1)C(=O)c1ccccc1S2`?
Nrf2 ARE act: -0.2%; BRCA1 expr act: 16.8%

What do the screens show for `COc1cccc(CN(C(=O)Cc2c[nH]c3ccccc23)C(C(=O)NC2CCCCC2)c2ccc(C)o2)c1` (stereo unspecified)?
IL2 activator: -4.0; Nrf2 ARE act: 5.4%; BRCA1 expr act: -64.0%; ELG1 DNA repair: 18.4µM*

How did c1cncc(CSc2ccc(-c3cccs3)nn2)c1 do in these assays?
IL2 activator: 1.7; Nrf2 ARE act: 3.6%; BRCA1 expr act: 10µM*; ELG1 DNA repair: 11.7%
